Test results taken from PubChem BioAssay (NCATS).
A number with no mark means an inactive call. Records with an inconclusive call do not appear. Where a call stands in place of a potency, no number is given. Calls of active or inactive are those of the source. Unless noted, calls come from the whole dose curve; as a rule, active = well fitted curve in the direction sought with a large enough effect; inconclusive = small, poorly fitted or top-dose-only effect, or another doubt; inactive = no such curve, though single readings can be large; an effect the other way counts as inactive or inconclusive.

Assays:
[1] = qHTS assay for measurement of the activity of small molecule inhibitors on Zika virus induced Caspase-3 activity in human iPSC derived neural progenitor cells (hNPCs) (AID 1224857); note: nearly all actives have a fitted effect of over 65% in size
Summary of the method: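 Cells were plated at 350 per well and grown 16 to 20 hours. Compound pretreatment lasted one hour, after which ZIKV (2 FFU/cell) was added for 6 hours. Percent inhibition was normalized between uninfected and infected controls.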

[2] = qHTS assay for measurement of the activity of small molecule inhibitors on Zika virus induced Caspase-3 activity in human astrocytoma cells (AID 1224859)
Summary of the method: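 Percent inhibition of virus-induced caspase-3/7 signal is calculated against uninfected and ZIKV-infected control cells. Cells are SNB-19, infected at 2 FFU/cell for 6 h after 1 h compound exposure.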

[3] = qHTS assay to identify small molecule inhibitors of chordoma cells - UCH-2 (AID 1259356); note: series mostly up to about 46 µM
[4] = Natriuretic polypeptide receptor (hNpr1) antagonism - Pilot counterscreen GloSensor control cell line (AID 1347045; calls by dose curve; note: series mostly up to about 38 µM)
Summary of the method: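 Control counterscreen: luciferase cGMP-biosensor HEK293 cells (no Npr1) received compound for 30 min at room temperature after GloSensor substrate loading. Luminescence was measured before and 20 min after soluble guanylyl cyclase activation by 50 uM nitroprusside.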

[5] = target: Atrial natriuretic peptide receptor 1 (Homo sapiens) (UniProt P16066); experiment: Natriuretic polypeptide receptor (hNpr1) antagonism - Pilot screen (AID 1347049; calls by dose curve;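 note: agonist-evoked cGMP luminescence read 20 min after hNppA addition; series mostly up to about 58 µM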)
Summary of the method: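 cGMP-sensor HEK293/hNpr1 cells, 1500/well, plated overnight at 37C. 2% GloSensor reagent, 2 h RT. Compound (23 nL pin transfer) 30 min RT, baseline luminescence pre-read. 0.1 nM hNppA, 20 min RT, post-read.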

[6] = NS1 protein of Zika virus - qHTS assay to identify small molecule inhibitors in human HEK 293 cells (AID 1347053); note: series mostly up to about 46 µM; nearly all actives have a fitted effect of over 55% in size
Summary of the method: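 Compound-treated (1 h pre-infection) HEK 293 cells infected with ZIKV MR766, MOI = 0.5; after 24 h at 37 C, NS1 read by TR-FRET; data normalized to uninfected and infected controls.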

[7] = target: T1, Tyrosine-protein phosphatase non-receptor type substrate 1 (Homo sapiens) + Leukocyte surface antigen CD47 (Homo sapiens) (UniProt P78324+Q08722); experiment: CD47-SIRPalpha protein protein interaction - LANCE assay qHTS validation (AID 1347057; active = well fitted curve in the direction sought with a large enough effect in the signal ratio, with a control signal flat, not every such curve was filed as active; the % refers to the signal ratio; note: series mostly up to about 38 µM)
Summary of the method: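 Inhibition of soluble CD47/SIRPalpha ectodomain association by titrated compounds, measured as 665/615 nm time-resolved FRET ratio after sequential 30 min room-temperature incubations.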

[8] = target: T1, Tyrosine-protein phosphatase non-receptor type substrate 1 (Homo sapiens) + Leukocyte surface antigen CD47 (Homo sapiens); experiment: CD47-SIRPalpha protein protein interaction - Alpha assay qHTS validation (AID 1347059);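 note: bead proximity luminescence from CD47 binding SIRPalpha after compound preincubation with SIRPalpha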
Summary of the method: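 SIRPalpha-biotin 25 nM + cpd, 30 min RT, dark; add CD47-His 12.5 nM, 30 min; add Ni-NTA/SAV beads 10 ug/mL, 30 min; AlphaScreen. Buffer PBS pH 7.4 + 0.05% IGEPAL CA-630. Non-biotinylated SIRPalpha as control inhibitor.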

[9] = target: Parathyroid hormone/parathyroid hormone-related peptide receptor (Homo sapiens) (UniProt Q03431); experiment: qHTS for PTHR1 Agonists: Optimization Screen against the NCGC LOPAC library (AID 1347079);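 note: GloSensor cAMP luminescence in HEK-293 GP2 cells expressing human PTHR1 with IBMX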
Summary of the method: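 HEK-293 GP2 cells, PTHR1 + GloSensor cAMP; 3000 cells/well, o/n. Luciferin + IBMX 0.5mM each (stock), 1 hr 37C. Cpd titration, 1 hr 37C. Lum after 15 min RT. Ctrl M-PTH(1-15) top 10uM.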

[10] = qHTS of pediatric cancer cell lines to identify multiple opportunities for drug repurposing: Primary screen for TC32 cells (AID 1347089); note: nearly all actives have a fitted effect of over 60% in size; note: potency is the fitted concentration of half-maximal effect
Summary of the method: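 In the primary qHTS, MIPE compounds were tested at 11 concentrations (0.78 nM to 46 µM) and NPC compounds at 8 (0.59 nM to 46 µM) on TC32 cells for 48 h. CellTiter-Glo luminescence gave viability.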

[11] = P-glycoprotein substrates identified in KB-8-5-11 adenocarcinoma cell line, qHTS therapeutic library screen (AID 1346987); note: series mostly up to about 44 µM; nearly all actives have a fitted effect of over 65% in size
Summary of the method: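 Compounds are pinned in dose-response onto KB-8-5-11 cells (500 cells/well, colchicine-free medium) and left 72 h at 37 degree C. CellTiter-Glo luminescence then yields AC50 values.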

[12] = target: Atrial natriuretic peptide receptor 2 (Homo sapiens) (UniProt P20594); experiment: Natriuretic polypeptide receptor (hNpr2) antagonism - Pilot subtype selectivity assay (AID 1347050; calls by dose curve)
Summary of the method: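 Luminescence from a genetically encoded cGMP luciferase biosensor in hNpr2-expressing HEK293 cells is read before and 20 min after adding 1 nM hNppC. Test compounds, in interplate 1:5 titrations, are added 30-50 min ahead of the agonist.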

[13] = qHTS assay to identify small molecule inhibitors of chordoma cells - UCH-1 (AID 1259355); note: nearly all actives have a fitted effect of over 55% in size
Summary of the method: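 Screening used approved and investigational drugs in 15-point titration against 800 seeded cells per well. A fixed combination of auranofin with camptothecin, doxorubicin, rubitecan and topotecan followed compound addition, and growth was scored by CellTiter-Glo after 48hr.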

Parathyroid hormone/parathyroid hormone-related peptide receptor (Homo sapiens), sequence (Q03431 whole entry, looked up): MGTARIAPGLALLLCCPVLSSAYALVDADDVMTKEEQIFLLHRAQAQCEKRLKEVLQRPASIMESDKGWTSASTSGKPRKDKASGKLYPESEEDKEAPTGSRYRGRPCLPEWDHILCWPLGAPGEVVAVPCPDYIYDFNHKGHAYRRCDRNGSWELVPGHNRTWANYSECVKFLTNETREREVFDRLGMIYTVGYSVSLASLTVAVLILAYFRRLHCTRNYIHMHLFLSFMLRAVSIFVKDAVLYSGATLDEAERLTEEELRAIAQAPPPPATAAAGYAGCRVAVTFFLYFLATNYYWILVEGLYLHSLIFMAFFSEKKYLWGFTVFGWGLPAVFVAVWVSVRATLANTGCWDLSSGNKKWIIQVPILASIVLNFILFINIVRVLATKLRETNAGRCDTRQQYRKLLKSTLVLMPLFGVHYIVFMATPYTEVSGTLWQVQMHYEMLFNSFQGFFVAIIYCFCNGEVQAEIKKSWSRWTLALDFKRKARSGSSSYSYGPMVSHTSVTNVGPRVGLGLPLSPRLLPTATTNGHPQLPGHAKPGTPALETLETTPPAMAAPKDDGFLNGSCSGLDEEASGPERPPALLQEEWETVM
T1 sequence (P78324 whole entry, looked up, the tested form may be a part): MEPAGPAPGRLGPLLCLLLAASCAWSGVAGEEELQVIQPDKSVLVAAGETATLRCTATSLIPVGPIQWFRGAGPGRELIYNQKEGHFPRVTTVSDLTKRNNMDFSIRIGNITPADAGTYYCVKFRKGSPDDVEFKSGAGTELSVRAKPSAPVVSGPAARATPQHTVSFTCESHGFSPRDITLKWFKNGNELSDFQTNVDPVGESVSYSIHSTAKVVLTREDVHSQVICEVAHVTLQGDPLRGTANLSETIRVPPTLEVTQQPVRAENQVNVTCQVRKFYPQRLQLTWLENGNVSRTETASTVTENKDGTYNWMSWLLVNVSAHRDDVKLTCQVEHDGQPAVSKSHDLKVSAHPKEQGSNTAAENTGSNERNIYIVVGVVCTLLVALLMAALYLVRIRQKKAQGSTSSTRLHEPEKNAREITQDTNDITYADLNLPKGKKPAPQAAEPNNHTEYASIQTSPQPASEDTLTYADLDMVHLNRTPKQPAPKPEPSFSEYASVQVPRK
T1 sequence (Q08722 whole entry, looked up, the tested form may be a part): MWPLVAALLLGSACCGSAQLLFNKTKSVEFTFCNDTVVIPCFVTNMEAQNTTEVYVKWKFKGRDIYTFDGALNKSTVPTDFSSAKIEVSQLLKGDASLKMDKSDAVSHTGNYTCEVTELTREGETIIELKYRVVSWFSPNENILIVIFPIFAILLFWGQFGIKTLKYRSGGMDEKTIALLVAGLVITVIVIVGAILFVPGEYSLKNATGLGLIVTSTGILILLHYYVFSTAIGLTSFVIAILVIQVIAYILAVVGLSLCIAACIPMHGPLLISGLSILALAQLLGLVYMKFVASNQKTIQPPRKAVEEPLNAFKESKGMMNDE
Atrial natriuretic peptide receptor 2 (Homo sapiens), sequence (P20594 whole entry, looked up): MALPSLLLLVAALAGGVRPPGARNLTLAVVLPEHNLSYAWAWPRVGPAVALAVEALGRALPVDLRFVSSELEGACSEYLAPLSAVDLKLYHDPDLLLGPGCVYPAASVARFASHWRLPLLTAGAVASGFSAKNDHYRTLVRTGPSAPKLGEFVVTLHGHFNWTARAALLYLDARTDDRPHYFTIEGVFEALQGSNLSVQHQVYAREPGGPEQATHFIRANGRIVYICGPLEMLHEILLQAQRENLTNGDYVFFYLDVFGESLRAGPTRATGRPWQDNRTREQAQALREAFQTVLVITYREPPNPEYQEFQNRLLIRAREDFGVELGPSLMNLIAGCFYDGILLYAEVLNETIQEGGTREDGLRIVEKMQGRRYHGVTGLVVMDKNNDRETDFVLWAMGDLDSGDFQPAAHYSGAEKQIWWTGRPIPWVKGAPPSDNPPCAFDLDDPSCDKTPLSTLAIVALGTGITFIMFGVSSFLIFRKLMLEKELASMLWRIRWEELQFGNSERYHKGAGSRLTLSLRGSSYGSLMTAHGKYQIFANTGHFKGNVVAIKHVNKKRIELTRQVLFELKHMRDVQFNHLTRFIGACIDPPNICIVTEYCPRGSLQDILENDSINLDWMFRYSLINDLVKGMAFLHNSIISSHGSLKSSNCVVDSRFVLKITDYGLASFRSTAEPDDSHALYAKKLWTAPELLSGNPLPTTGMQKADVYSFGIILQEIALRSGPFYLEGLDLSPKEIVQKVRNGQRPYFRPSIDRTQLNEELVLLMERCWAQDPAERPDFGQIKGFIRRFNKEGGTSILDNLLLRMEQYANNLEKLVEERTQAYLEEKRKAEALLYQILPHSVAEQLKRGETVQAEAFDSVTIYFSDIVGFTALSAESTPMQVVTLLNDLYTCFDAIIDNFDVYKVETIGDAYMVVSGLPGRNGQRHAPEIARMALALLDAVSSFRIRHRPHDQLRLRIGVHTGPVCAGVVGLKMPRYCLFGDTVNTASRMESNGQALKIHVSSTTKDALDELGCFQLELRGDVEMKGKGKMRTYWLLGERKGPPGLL
Atrial natriuretic peptide receptor 1 (Homo sapiens), sequence (P16066 whole entry, looked up): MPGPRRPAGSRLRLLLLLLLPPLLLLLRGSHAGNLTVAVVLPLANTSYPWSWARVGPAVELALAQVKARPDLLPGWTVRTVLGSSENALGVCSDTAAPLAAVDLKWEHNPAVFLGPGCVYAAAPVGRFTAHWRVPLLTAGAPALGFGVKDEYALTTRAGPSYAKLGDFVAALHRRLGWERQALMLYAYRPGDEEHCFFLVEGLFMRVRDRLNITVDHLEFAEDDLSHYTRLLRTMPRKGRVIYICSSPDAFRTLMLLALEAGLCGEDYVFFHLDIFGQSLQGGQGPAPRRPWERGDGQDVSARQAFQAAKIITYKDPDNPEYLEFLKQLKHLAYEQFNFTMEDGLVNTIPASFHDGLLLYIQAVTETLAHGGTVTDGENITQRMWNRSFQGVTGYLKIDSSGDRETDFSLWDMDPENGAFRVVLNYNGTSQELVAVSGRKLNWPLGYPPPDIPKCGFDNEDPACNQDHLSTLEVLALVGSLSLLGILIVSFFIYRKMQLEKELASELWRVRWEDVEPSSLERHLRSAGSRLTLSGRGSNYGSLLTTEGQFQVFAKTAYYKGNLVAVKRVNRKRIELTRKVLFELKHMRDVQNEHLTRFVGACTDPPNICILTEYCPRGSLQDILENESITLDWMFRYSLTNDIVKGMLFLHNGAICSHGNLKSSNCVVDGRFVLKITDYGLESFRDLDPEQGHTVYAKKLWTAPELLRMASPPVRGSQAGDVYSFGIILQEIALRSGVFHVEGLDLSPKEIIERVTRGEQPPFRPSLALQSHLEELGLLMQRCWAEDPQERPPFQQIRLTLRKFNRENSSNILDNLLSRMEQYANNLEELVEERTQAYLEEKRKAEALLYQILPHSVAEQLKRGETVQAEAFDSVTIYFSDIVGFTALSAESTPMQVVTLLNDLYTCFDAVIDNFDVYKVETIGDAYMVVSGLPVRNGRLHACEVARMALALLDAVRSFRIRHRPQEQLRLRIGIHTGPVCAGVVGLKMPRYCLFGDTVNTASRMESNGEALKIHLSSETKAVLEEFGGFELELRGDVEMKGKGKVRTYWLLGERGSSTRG

Compound | outcome [1] | outcome [2] | outcome [3] | outcome [4] | outcome [5] | Potency [6] | outcome [7] | outcome [8] | Potency [9] | Potency [10] | Potency [11] | Potency [12] | activity change, negative = cytotoxic [10] | Potency [13]
CNCCCC1c2ccccc2C=Cc2ccccc21 | inactive | inactive | inactive | inactive | inactive | inactive | inactive | inactive | inactive | inactive | – | – | – | –
NC(N)=NCCC[C@H](N)C(=O)O | inactive | inactive | – | – | inactive | inactive | – | – | inactive | – | inactive | inactive | 3.73% [at 4.81 µM] | –
CC(C)C(=O)c1c(C(C)C)nn2ccccc12 | inactive | inactive | – | inactive | inactive | inactive | inactive | inactive | inactive | inactive | inactive | inactive | – | –
Cc1c(O)cccc1C(=O)N[C@@H](CSc1ccccc1)[C@H](O)CN1C[C@H]2CCCC[C@H]2C[C@H]1C(=O)NC(C)(C)C | inactive | inactive | inactive | – | – | inactive | inactive | inactive | – | – | – | – | – | –
CC(CN(C)C)CN1c2ccccc2CCc2ccccc21 (configuration not stated) | inactive | inactive | inactive | inactive | inactive | inactive | inactive | inactive | inactive | inactive | – | – | – | –
CC1=C(CC(=O)O)c2cc(F)ccc2/C1=C\c1ccc(S(C)(=O)=O)cc1 | inactive | inactive | – | inactive | inactive | inactive | inactive | inactive | inactive | inactive | inactive | inactive | – | –
C[C@]12C[C@H](O)[C@H]3[C@@H](CCC4=CC(=O)CC[C@@]43C)[C@@H]1CC[C@@H]2C(=O)CO | inactive | inactive | inactive | inactive | inactive | inactive | inactive | inactive | inactive | inactive | – | inactive | – | –
CN(C)CCC=C1c2ccccc2CCc2ccccc21 | inactive | inactive | – | inactive | inactive | inactive | inactive | inactive | inactive | inactive | – | – | – | –
CNCC(O)c1ccc(O)c(O)c1 (configuration not stated) | inactive | inactive | – | inactive | inactive | inactive | inactive | inactive | inactive | inactive | – | inactive | – | –
N=c1c[n+](N2CCOCC2)[n-]o1 | inactive | inactive | – | inactive | inactive | inactive | inactive | inactive | inactive | – | – | inactive | – | –
C[C@H]1O[C@@H](n2cc(F)c(=O)[nH]c2=O)[C@H](O)[C@@H]1O | – | inactive | inactive | – | – | inactive | inactive | inactive | – | inactive | inactive | – | – | inactive
C[C@H](NC(CCc1ccccc1)C(=O)O)C(=O)N1CCC[C@H]1C(=O)O (some centres not stated) | inactive | inactive | – | – | – | inactive | inactive | inactive | – | inactive | inactive | – | – | –
Oc1ccc(C(O)CNCCCCCCNCC(O)c2ccc(O)c(O)c2)cc1O (configuration not stated) | – | inactive | inactive | – | – | inactive | – | – | – | inactive | inactive | – | – | inactive
O=C(O)COc1nn(Cc2ccccc2)c2ccccc12 | – | inactive | inactive | – | – | inactive | – | – | – | inactive | inactive | – | – | inactive
CN1CCC[C@@H]1Cc1c[nH]c2ccc(CCS(=O)(=O)c3ccccc3)cc12 | – | inactive | inactive | – | – | inactive | inactive | inactive | – | inactive | inactive | – | – | inactive
OC[C@H]1O[C@@H](O[C@@H]2[C@@H](CO)O[C@](O)(CO)[C@H]2O)[C@H](O)[C@@H](O)[C@H]1O | – | inactive | inactive | – | – | inactive | – | – | – | inactive | inactive | – | – | inactive
COC(=O)[C@H]1[C@H]2C[C@@H]3c4[nH]c5cc(OC)ccc5c4CCN3C[C@H]2C[C@@H](OC(=O)COc2ccc(OC)cc2)[C@@H]1OC | – | inactive | inactive | – | – | inactive | – | – | – | inactive | – | – | – | inactive
O=C1O[C@H](CO)[C@@H](O)[C@H](O)[C@H]1O | – | inactive | inactive | – | – | inactive | – | – | – | inactive | inactive | – | – | inactive
COc1ccccc1O | – | inactive | inactive | – | – | inactive | – | – | – | inactive | inactive | – | – | inactive
CC[C@H]1CN2CCc3cc(OC)c(OC)cc3[C@@H]2C[C@@H]1C[C@H]1NCCc2cc(OC)c(OC)cc21 | – | inactive | – | inactive | inactive | inactive | inactive | inactive | inactive | 333 nM (active) | – | inactive | – | –
